HCMV inh: blocks human cytomegalovirus replication; HFF cells, HCMV-luciferase reporter, 72 h; active compounds read low; activity change, negative = inhibition, % at 57.5 µM; hit rate 4.5% among 410,000; in the data active = activity change below about -60%; inconclusive = no clear call, values can overlap the other calls; inactive = above about -39%
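Two-dose cell screen: HFF monolayers treated with compounds and infected with luciferase-expressing HCMV at 1 PFU/cell, 72 h at 37C, then lysed for luciferase measurement.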
FMDV antiviral: blocks foot and mouth disease virus | FMDV antiviral cell-based qHTS | Potency, µM (series often up to 57.9 µM), for the others: at the top dose activity change, negative = inhibition, most hits filed as inhibitors | hit rate 1.2% among 410,000 | AID 1159524; calls by dose curve; tested in HEK293T cells; also: read-out not given here; potency is read from the fitted curve at half-maximal effect; nearly all actives have a fitted effect of over 45% in size
MARV entry inh: blocks Marburg virus binding to or entry into cells; Marburg virus pseudotyped entry inhibition, cell reporter; Potency, µM (highest dose often 37.8 µM), inactives show at the highest dose activity change, negative = inhibition, most hits filed as inhibitors; hit rate 1.8% among 300,000; calls by dose curve; tested in HEK293 cells; also: potency is read from the fitted curve at half-maximal effect
HCV inh: blocks hepatitis C virus; Huh7.5.1 HCVcc-Cre infection, luciferase reporter, 44 h; Potency, µM (series often up to 41.8 µM), inactives show top-dose activity change, negative = inhibition, most hits filed as inhibitors; hit rate 3.4% among 340,000; active = well fitted inhibition curve with a large enough effect; inconclusive = small, poorly fitted or top-dose-only effect, or another doubt; inactive = no such curve, though single readings can be large or run the other way; also: potency is read from the fitted curve at half-maximal effect
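Whole-lifecycle infectious HCVcc-Cre system; cells 1,000/well, compound then virus (~0.5 moi) added 4 h after plating, 44 h culture. Luciferase read 15 sec following 15 min substrate incubation, room temp.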
Lassa entry inh: blocks Lassa virus binding to or entry into cells; Lassa virus pseudotype entry inhibition, cell reporter; hit rate 1.2% among 300,000; Potency, µM (series often up to 37.9 µM), for the others: at the top dose activity change, negative = inhibition, actives largely listed as inhibitors; calls by dose curve; tested in HEK293 cells; also: potency is read from the fitted curve at half-maximal effect; nearly all actives have a fitted effect of over 50% in size
Active calls of the source: *; u = inconclusive; x = no result shown; [ ] = another dose, or the depositor's remark. Sampled rows, rich in hits. Any-hit rate of the full collection: about 7.9%. % is scaled to controls: 0 for no effect and ±100 for the full control effect.

SMILES | HCMV inh | FMDV antiviral | MARV entry inh | HCV inh | Lassa entry inh
CCOC(=O)C1CCCN(S(=O)(=O)c2ccc(S(=O)(=O)N3CCCC3)cc2)C1 (centres undefined) | 10 | u | x | 1.4µM* | x
Cc1c(C(=O)OC2CCCC2)[nH]c2c1C(=O)CC(c1ccco1)C2 (centres undefined) | -95* | u | x | u | x
C=C(c1ccccc1)[C@H](C#N)C1CCCC1 | 15 | x | x | x | x
COc1cc(-c2nc(C)cnc2C)cc2c1OCCN(C(=O)Cn1nc(-c3ccccc3)c3ccccc3c1=O)C2 | x | 3% | x | x | x
C=CCNC(=O)c1ccc2nc(Cc3ccc(OC)cc3)oc2c1 | 81 | 31% | u | 12% | 5.6µM*
CN1C(=S)N(c2cccnc2)C(=O)/C1=C\c1ccc(N(C)C)cc1 | -64* | u | u | -19% | 9%[46.1 µM]
Fc1ccc(Nc2cc3[nH]c(-c4ccccc4)cc3cn2)cc1 | -6 | x | x | x | x
COC(=O)CSc1nc2c(c(-c3ccc(C)o3)c1C#N)CCCC2 | -7 | -28% | 6% | 5.6µM* | 13%
CC(C)CC(N)c1csc(NC(=O)Nc2ccccc2Cc2ccccc2)n1 (centres undefined) | -35 | -19% | x | x | x
COC(=O)c1ccc(C2Nc3c(C)cccc3-c3cc(C)nn32)cc1 (centres undefined) | -5 | -26% | -17%[46.1 µM] | x | -2%[46.1 µM]
COCc1nnc(NC(C)=O)s1 | -29 | -7% | 8%[46.1 µM] | 17% | 3%[46.1 µM]
O=[N+]([O-])c1ccc(-c2ccccc2)c([As](=O)(O)O)c1 | -91* | -24% | x | -24% | x
COc1ccc(N2CCN(C(=O)c3nn(-c4ccc(C)cc4)c(=O)n(C)c3=O)CC2)cc1 | -4 | 4% | x | x | u
NC(N)=N/N=C/c1ccccc1Cl | -14 | -19% | x | -11% | x
C#CCCCON=C1C[C@@H](O)[C@H](O)[C@H]2[C@@H]3C(=O)N(C4CCCCC4)C(=O)[C@@H]3CC[C@@H]12 | x | x | 43%[14.2 µM] | x | x
CCCOc1ccc(/C=N/NC(=S)Nc2ccccc2[N+](=O)[O-])c(O)c1 | -101* | u | u | u | 8.2µM*
NC(=O)CC(NC(=O)c1ccccc1)c1ccc(NC2CCCCC2)c([N+](=O)[O-])c1 (centres undefined) | -27 | -11% | x | 16% | x
COc1cc(NC(=O)c2ccc(-c3ccc(F)c(F)c3)c3ccoc23)cc(OC)c1OC | -30 | -27% | x | x | x
COCc1ccc(CN2CCCC(C(=O)Nc3ccc(-c4cscn4)cc3)C2)o1 (centres undefined) | -8 | -19% | x | -12% | x
Cc1ccc(CNC(=O)Cc2c(C)c3c(cc(C)c4c(C)coc43)oc2=O)cc1 | 11 | 14% | 1%[46.1 µM] | x | 17%[46.1 µM]
Cc1cccc(N2CCN(C(=O)c3cnn(-c4ccccc4)c3C3CCN(C(=O)OC(C)(C)C)CC3)CC2)c1C | 0 | -27% | x | x | u
CCO[C@H]1OC(C(=O)O)=C[C@@H](c2ccc3c(c2)OCO3)[C@@H]1CCCO | -101* | -6% | x | 2.5µM* | x
O=C1CCCN1CCCNCCCn1cnc2c(OCc3ccccc3)ncnc21 | 6 | u | x | -3%[8.37 µM] | x
CCOC(=O)N1CCc2c(sc(NCc3ccc(OCC)cc3)c2C(=O)Nc2ccc(OC)cc2OC)C1 | -80* | u | x | x | u
c1ccc2c(c1)Nc1cc3ccccc3cc1S2 | 6 | 33% | 0%[46.1 µM] | 8% | 20%
SMILES | HCMV inh | FMDV antiviral | MARV entry inh | HCV inh | Lassa entry inh
COc1ccc(N2CC(C(=O)Nc3ccccc3N3CCCC3)CC2=O)c(OC)c1 (centres undefined) | -22 | -11% | u | 8.9µM* | 0%
COc1cccc(/C=N/N2C(=O)C3C4c5ccccc5C(c5ccccc54)C3C2=O)c1OC (centres undefined) | x | x | 2% | x | x
CCCCC(OC(=O)CN1C(=O)COc2ccccc21)C(=O)NC1CCCCC1 (centres undefined) | -5 | 0% | -30%[46.1 µM] | -5% | -2%
O=C(Cc1ccccc1)N/N=C/c1ccc2c(c1)OCO2 | 45 | 72% | 0%[46.1 µM] | 8% | u
CCN(CC)CCN(Cc1cc2cc(C)ccc2[nH]c1=O)C(=O)Nc1ccccc1OC | -18 | -18% | u | 15% | -5%
Cc1c(C(=O)OCC(C)C)[nH]c2c1C(=O)CC(c1ccco1)C2 (centres undefined) | -77* | 0% | u | u | u
Cc1ccc(-n2nnnc2CNC(=O)c2ccc([N+](=O)[O-])o2)cc1C | -26 | -18% | u | 22µM* | u
Cc1[nH][nH]c(=O)c1C(c1c(C)[nH][nH]c1=O)c1cn(Cc2ccc(Cl)c(Cl)c2)c2ccccc12 | u | u | 8.2µM* | 4% | u
CC(Oc1cc(Cl)ccc1Cl)C(=O)N/N=C\c1ccnn1C (centres undefined) | -15 | -17% | 8% | u | 0%
COc1ccccc1CN1CCCC(C(=O)c2ccccc2SC)C1 (centres undefined) | -5 | -21% | 10µM* | -45% | u
COc1ccc(-c2cc(C(F)(F)F)n3nc(C(=O)N(C)Cc4ccccc4)cc3n2)cc1OC | -24 | -8% | x | 10µM* | x
COc1ccc(NC(=O)CSc2nc3ccccc3n2CC(=O)NCc2ccc(F)cc2)cc1 | -37 | -12% | x | x | -7%[46.1 µM]
Cc1cc(N2CCOCC2)nc(SCc2c(Cl)cccc2Cl)n1 | u | -14% | -24% | 11µM* | -21%
COc1ccc(Nc2nc(C)nc3c2nnn3Cc2ccccc2)cc1OC | 24 | u | u | u | 1%
COc1cc(/C=N/N2C(=O)C3C4c5ccccc5C(c5ccccc54)C3C2=O)ccc1O (centres undefined) | 25 | -13% | u | -10% | 13µM*
Cc1cc(C(C)(C)C)cc(C)c1Cn1c2[n+](c3ccc(C(F)(F)F)cc31)CCCCC2 | -95* | 28µM* | u | 7.1µM* | 13µM*
COc1ccc(-c2cc(C)no2)cc1S(=O)(=O)Nc1cccc(C)c1 | 16 | 28% | x | 10µM* | x
COc1ccc(Nc2cc(C)c3cc(NC(=O)COc4cccc(C)c4)ccc3n2)cc1 | -39 | 35µM* | x | x | u
COc1cc2c(cc1OC)C(C)N(Cc1ccc3c(c1)OCO3)CC2 (centres undefined) | -11 | -25% | x | 3% | x
O=C(Nc1nc2c(Cl)cccc2s1)c1ccc([N+](=O)[O-])o1 | 2 | u | u | -6% | 3%
Cc1ccc(Cc2c(C)nc3nc(SCC(=O)NCCCN4CCOCC4)nn3c2C)cc1 | -15 | -10% | 8.9µM* | -1% | -7%[46.1 µM]
O=C1c2cccc3cc([N+](=O)[O-])cc(c23)C(=O)N1CCN1CCCC1 | -100* | -1% | 4µM* | 1.1µM* | u
N#CCC(=O)Nc1ccc(C(=O)OCC(=O)NC2CCCCCC2)cc1 | -26 | -6% | x | 22% | x
c1ccc(-c2nnc(SCc3nc4ccccc4[nH]3)n2Cc2ccco2)nc1 | -64* | u | -20% | -22% | -2%
CCOC(=O)C1(CCOc2ccccc2)CCN(Cc2ccc(OC)c(COC)c2)CC1 | -39 | u | u | 11µM* | u
O=C(CSC1=NNC(c2ccccn2)S1)Nc1ccccc1 (centres undefined) | -97* | 4% | x | 14µM* | x
COc1cc(C=C2C(=O)c3ccccc3C2=O)ccc1O | -8 | 18% | x | u | x
O=C1N(c2ccccc2)C[C@@H]2C[C@@H](c3cc4ccccc4o3)N3CCC[C@@]123 | -99* | -29% | u | u | u
CCCN1[C@@H]2c3ccc(-c4ccccc4)c(=O)n3C[C@@H]2[C@@H](CO)[C@@H]1C(=O)N[C@@H](C)c1ccccc1 | 7 | x | x | x | x
